Laboratory results from ChEMBL document CHEMBL1961873, “Compounds: GSK PKIS; Assays: Nanosyn kinase panel” (2012).

What was measured:
[1] = molecular target: 5'-AMP-activated protein kinase catalytic subunit alpha-2 (Homo sapiens) (UniProt P54646); settings: at 1 µM
[2] = molecular target: T1, NUAK family SNF1-like kinase 1 (Homo sapiens) (UniProt O60285); settings: at 0.1 µM
T1 sequence (whole entry): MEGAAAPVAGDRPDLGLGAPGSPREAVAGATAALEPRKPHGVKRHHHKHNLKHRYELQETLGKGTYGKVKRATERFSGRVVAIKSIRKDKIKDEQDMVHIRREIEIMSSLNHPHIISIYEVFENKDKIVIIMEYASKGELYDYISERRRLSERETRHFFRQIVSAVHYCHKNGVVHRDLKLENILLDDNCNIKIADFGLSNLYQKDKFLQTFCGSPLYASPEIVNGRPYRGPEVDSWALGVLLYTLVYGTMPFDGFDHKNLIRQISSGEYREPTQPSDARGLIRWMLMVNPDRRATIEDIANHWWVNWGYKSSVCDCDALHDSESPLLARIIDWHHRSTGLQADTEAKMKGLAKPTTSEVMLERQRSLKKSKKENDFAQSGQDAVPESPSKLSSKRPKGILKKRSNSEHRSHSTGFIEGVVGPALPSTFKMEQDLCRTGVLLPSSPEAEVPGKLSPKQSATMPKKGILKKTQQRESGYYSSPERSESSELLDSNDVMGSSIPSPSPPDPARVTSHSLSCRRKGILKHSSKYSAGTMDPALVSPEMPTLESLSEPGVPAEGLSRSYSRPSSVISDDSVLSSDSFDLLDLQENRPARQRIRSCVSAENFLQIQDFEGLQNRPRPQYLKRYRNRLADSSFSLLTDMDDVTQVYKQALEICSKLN

[3] = molecular target: T1, NUAK family SNF1-like kinase 1 (Homo sapiens); settings: at 1 µM
[4] = molecular target: T2, Serine/threonine-protein kinase BRSK1 (Homo sapiens) (UniProt Q8TDC3); settings: at 0.1 µM
T2 sequence (whole entry): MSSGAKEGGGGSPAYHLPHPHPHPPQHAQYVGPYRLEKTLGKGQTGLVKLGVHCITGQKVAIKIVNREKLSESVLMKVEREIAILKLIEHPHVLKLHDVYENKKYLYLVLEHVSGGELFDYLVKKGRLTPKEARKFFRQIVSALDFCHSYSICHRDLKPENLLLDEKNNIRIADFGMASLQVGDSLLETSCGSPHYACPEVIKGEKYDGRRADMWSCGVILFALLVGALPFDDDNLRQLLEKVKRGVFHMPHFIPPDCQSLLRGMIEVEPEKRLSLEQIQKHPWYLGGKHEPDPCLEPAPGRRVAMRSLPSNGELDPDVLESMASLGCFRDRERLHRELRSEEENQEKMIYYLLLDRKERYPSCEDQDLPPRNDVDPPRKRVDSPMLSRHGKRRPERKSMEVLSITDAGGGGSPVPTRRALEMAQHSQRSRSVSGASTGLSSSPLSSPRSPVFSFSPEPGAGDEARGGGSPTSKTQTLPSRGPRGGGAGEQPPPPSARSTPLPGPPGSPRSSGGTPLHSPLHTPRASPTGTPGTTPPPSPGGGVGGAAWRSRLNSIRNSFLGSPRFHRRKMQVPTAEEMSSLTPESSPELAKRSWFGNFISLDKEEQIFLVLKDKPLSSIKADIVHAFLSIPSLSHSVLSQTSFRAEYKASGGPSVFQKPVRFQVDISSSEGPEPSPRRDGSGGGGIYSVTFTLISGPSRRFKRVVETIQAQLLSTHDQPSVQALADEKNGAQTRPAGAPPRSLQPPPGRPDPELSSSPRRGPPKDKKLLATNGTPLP

[5] = molecular target: T2, Serine/threonine-protein kinase BRSK1 (Homo sapiens); settings: at 1 µM
[6] = molecular target: T3, Serine/threonine-protein kinase BRSK2 (Homo sapiens) (UniProt Q8IWQ3); settings: at 0.1 µM
T3 sequence (whole entry): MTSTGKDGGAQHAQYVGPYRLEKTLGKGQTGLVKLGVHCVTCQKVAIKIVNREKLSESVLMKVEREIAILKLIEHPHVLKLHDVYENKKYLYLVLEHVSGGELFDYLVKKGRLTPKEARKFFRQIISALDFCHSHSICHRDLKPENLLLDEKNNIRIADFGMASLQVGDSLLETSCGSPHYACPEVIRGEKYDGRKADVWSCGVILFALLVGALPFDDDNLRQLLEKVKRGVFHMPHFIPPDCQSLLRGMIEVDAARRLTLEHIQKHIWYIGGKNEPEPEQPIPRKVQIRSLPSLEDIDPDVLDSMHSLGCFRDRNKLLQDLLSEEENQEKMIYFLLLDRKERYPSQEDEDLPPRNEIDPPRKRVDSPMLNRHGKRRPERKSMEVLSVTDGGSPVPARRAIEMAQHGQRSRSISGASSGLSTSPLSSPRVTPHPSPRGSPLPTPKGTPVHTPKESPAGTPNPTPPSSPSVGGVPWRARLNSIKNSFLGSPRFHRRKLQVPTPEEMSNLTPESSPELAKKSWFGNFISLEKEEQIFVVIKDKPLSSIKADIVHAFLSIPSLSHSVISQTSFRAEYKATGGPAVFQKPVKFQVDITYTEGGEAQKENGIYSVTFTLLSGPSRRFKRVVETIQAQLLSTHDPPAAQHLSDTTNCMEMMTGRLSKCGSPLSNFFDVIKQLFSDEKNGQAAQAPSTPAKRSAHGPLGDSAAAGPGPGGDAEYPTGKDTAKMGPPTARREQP

[7] = molecular target: T3, Serine/threonine-protein kinase BRSK2 (Homo sapiens); settings: at 1 µM
[8] = molecular target: Calcium/calmodulin-dependent protein kinase type 1D (Homo sapiens) (UniProt Q8IU85); settings: at 0.1 µM
Calcium/calmodulin-dependent protein kinase type 1D (Homo sapiens), sequence (Q8IU85 whole entry, looked up): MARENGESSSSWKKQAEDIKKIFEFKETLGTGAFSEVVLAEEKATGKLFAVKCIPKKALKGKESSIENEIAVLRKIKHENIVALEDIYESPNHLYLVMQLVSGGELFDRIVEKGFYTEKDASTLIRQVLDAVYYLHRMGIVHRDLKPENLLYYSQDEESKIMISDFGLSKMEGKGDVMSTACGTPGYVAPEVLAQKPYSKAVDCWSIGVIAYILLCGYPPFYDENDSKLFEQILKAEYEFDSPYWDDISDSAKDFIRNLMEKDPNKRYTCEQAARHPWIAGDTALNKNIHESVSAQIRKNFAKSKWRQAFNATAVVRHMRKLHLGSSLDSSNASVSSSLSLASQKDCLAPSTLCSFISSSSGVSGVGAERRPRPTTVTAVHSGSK

[9] = molecular target: Calcium/calmodulin-dependent protein kinase type 1D (Homo sapiens) (UniProt Q8IU85); settings: at 1 µM
[10] = molecular target: Calcium/calmodulin-dependent protein kinase type II subunit alpha (Homo sapiens) (UniProt Q9UQM7); settings: at 0.1 µM
Calcium/calmodulin-dependent protein kinase type II subunit alpha (Homo sapiens), sequence (Q9UQM7 whole entry): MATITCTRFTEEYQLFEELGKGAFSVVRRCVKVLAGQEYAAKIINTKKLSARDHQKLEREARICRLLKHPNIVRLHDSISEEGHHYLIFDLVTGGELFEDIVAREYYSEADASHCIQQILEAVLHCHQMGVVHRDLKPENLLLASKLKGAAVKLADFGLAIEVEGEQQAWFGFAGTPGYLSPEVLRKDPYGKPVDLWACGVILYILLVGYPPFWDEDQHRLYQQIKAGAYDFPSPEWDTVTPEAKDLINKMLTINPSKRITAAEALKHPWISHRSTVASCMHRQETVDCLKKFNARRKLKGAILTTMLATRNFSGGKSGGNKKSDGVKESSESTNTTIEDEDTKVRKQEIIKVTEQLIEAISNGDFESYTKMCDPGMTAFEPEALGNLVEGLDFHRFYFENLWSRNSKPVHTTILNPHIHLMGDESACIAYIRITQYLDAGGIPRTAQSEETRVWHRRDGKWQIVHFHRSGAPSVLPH

[11] = molecular target: Calcium/calmodulin-dependent protein kinase type II subunit alpha (Homo sapiens) (UniProt Q9UQM7); settings: at 1 µM
[12] = molecular target: Calcium/calmodulin-dependent protein kinase type II subunit delta (Homo sapiens) (UniProt Q13557); settings: at 0.1 µM
Calcium/calmodulin-dependent protein kinase type II subunit delta (Homo sapiens), sequence (Q13557 whole entry): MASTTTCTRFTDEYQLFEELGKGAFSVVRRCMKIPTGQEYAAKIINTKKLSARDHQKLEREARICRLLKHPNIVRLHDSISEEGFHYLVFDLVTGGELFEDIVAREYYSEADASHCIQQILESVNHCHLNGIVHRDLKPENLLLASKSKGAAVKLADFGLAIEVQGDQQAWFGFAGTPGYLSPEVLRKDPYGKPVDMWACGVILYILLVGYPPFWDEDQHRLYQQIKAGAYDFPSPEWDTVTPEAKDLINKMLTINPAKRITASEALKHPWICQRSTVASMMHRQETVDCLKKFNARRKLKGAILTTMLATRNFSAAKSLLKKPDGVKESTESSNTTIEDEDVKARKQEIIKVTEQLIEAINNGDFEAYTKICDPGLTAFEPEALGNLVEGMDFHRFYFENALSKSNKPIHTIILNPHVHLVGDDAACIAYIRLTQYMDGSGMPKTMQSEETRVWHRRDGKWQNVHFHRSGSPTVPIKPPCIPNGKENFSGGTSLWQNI

[13] = molecular target: Calcium/calmodulin-dependent protein kinase type II subunit delta (Homo sapiens) (UniProt Q13557); settings: at 1 µM
[14] = molecular target: T4, Calcium/calmodulin-dependent protein kinase type IV (Homo sapiens) (UniProt Q16566); settings: at 0.1 µM
T4 sequence (whole entry): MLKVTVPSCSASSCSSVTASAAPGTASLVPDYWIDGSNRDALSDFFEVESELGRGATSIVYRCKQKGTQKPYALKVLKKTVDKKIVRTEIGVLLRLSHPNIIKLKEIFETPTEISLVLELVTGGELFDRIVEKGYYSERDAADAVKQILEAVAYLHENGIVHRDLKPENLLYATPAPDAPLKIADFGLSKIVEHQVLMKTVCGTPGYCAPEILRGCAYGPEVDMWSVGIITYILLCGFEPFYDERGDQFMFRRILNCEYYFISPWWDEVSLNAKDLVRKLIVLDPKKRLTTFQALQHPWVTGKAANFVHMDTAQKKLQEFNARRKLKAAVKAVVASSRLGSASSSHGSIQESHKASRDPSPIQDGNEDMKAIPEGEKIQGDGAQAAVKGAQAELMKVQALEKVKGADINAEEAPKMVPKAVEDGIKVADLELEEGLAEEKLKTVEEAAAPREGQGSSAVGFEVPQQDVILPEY

[15] = molecular target: T4, Calcium/calmodulin-dependent protein kinase type IV (Homo sapiens); settings: at 1 µM
[16] = molecular target: T5, Serine/threonine-protein kinase Chk1 (Homo sapiens) (UniProt O14757); settings: at 0.1 µM
T5 sequence (whole entry): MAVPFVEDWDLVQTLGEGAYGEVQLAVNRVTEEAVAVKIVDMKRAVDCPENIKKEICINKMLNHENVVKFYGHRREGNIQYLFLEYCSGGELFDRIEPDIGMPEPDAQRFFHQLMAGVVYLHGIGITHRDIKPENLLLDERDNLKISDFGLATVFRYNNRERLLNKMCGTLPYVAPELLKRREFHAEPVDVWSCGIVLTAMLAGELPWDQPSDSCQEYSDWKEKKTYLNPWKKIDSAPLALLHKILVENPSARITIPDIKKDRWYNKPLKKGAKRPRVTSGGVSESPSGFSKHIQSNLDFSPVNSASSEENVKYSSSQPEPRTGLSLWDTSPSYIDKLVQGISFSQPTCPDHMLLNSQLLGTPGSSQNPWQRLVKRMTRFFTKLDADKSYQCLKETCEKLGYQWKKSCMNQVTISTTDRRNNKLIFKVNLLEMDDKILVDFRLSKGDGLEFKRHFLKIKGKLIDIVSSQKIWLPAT

[17] = molecular target: T5, Serine/threonine-protein kinase Chk1 (Homo sapiens); settings: at 1 µM
[18] = molecular target: Serine/threonine-protein kinase Chk2 (Homo sapiens) (UniProt O96017); settings: at 0.1 µM
Serine/threonine-protein kinase Chk2 (Homo sapiens), sequence (O96017 whole entry): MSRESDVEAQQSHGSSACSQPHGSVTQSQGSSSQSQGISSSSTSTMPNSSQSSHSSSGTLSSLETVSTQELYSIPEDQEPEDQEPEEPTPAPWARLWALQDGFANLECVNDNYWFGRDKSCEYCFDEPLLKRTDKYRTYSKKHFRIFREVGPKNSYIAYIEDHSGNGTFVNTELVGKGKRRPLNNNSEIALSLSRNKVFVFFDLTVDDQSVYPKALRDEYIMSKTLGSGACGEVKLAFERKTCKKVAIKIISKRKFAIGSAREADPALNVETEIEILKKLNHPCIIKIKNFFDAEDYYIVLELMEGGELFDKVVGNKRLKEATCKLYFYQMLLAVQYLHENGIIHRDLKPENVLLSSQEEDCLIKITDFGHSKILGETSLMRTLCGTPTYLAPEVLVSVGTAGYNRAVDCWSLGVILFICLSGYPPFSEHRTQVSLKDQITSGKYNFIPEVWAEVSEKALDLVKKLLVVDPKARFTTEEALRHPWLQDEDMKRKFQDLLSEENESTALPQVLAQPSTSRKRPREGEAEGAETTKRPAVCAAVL

[19] = molecular target: Serine/threonine-protein kinase Chk2 (Homo sapiens) (UniProt O96017); settings: at 1 µM
[20] = molecular target: Death-associated protein kinase 1 (Homo sapiens) (UniProt P53355); settings: at 0.1 µM;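 further: reported figure is the mean inhibition of DAPK1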
Death-associated protein kinase 1 (Homo sapiens), sequence (P53355 whole entry, looked up): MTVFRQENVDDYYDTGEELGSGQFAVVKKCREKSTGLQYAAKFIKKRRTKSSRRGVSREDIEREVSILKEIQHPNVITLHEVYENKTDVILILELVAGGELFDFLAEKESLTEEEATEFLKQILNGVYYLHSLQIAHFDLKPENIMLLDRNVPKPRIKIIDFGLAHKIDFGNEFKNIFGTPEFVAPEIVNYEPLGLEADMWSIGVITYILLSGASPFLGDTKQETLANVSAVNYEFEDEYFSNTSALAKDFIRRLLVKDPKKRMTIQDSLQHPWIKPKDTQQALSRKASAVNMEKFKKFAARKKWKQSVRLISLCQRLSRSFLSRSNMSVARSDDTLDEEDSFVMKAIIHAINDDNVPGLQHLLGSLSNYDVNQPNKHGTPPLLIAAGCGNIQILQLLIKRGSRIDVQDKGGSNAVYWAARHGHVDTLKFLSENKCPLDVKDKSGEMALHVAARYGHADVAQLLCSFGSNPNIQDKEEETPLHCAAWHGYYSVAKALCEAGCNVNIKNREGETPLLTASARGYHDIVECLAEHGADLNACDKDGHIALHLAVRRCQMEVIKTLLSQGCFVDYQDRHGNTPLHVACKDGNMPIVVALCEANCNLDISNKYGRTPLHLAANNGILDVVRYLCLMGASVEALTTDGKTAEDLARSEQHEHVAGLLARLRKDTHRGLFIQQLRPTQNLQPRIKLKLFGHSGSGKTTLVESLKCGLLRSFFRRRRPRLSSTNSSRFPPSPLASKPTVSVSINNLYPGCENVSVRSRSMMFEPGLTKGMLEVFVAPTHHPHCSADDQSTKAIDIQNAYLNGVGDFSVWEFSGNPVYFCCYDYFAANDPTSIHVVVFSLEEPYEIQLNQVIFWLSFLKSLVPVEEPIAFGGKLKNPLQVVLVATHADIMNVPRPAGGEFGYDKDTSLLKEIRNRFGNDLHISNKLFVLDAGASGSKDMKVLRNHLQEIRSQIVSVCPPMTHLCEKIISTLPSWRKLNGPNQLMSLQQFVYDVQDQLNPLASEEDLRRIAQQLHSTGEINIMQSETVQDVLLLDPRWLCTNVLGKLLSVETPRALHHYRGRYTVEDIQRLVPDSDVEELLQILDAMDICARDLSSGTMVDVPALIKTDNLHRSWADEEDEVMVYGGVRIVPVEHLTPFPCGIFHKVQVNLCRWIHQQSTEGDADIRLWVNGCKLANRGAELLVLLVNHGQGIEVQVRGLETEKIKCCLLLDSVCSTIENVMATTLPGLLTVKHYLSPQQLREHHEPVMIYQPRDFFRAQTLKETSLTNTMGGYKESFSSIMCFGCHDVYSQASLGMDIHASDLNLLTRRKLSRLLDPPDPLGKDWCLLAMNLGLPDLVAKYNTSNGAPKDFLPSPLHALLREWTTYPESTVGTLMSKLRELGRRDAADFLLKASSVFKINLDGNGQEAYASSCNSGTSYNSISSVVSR

5'-AMP-activated protein kinase catalytic subunit alpha-2 (Homo sapiens), sequence (P54646 whole entry, looked up): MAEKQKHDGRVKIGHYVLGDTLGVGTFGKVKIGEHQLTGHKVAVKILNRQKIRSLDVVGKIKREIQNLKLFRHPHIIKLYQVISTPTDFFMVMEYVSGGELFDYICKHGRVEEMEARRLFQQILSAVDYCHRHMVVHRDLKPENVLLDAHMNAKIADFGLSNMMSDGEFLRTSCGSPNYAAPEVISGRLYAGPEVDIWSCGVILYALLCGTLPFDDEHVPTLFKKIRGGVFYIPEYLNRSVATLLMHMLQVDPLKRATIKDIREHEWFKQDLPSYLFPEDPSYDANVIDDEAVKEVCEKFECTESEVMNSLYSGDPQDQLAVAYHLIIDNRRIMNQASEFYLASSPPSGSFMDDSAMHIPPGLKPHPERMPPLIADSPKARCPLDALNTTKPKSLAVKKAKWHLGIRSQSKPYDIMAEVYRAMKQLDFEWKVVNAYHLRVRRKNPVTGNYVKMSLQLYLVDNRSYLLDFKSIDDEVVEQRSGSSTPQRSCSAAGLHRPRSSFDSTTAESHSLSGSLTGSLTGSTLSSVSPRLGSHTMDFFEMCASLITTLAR

| Structure (SMILES) | inhibition [1] [%] | inhibition [2] [%] | inhibition [3] [%] | inhibition [4] [%] | inhibition [5] [%] | inhibition [6] [%] | inhibition [7] [%] | inhibition [8] [%] | inhibition [9] [%] | inhibition [10] [%] | inhibition [11] [%] | inhibition [12] [%] | inhibition [13] [%] | inhibition [14] [%] | inhibition [15] [%] | inhibition [16] [%] | inhibition [17] [%] | inhibition [18] [%] | inhibition [19] [%] | inhibition [20] [%] |
| --- | --- | --- | --- | --- | --- | --- | --- | --- | --- | --- | --- | --- | --- | --- | --- | --- | --- | --- | --- | --- |
| COC(=O)Nc1nc2ccc(Oc3ccc(NC(=O)Nc4cc(C(F)(F)F)ccc4F)cc3)cc2s1 | 1.67 | -0.54 | -3.55 | -0.58 | 0.34 | -0.27 | 0.24 | 0.5 | 2.93 | -0.9 | 0.75 | 0.25 | 1.63 | 0.98 | 2.48 | -6.7 | 0.48 | -0.62 | -0.04 | -0.48 |
| CS(=O)(=O)CCNCc1ccc(-c2ccc3ncnc(Nc4ccc(OCc5cccc(C(F)(F)F)c5)cc4)c3c2)o1 | 3.3 | 0.13 | 6.75 | 4 | 4.04 | 4.95 | 9.19 | -0.93 | 0.88 | 1.38 | 2.36 | 3.02 | 7.55 | -2.56 | -0.39 | 5.09 | 7.64 | 4.17 | 5.4 | 6.71 |
| CC(C)c1ccc(-c2cc(-c3c[nH]nc3-c3ccccn3)ccn2)cc1 | 2.31 | -1.39 | 0.75 | 0.75 | -0.92 | 0.14 | 0.33 | -0.78 | 0.06 | -0.6 | -0.49 | -0.8 | 1.63 | 0.73 | 1.62 | -0.13 | 1.92 | 0.27 | 0.77 | 0.1 |
